T cruzi growth-1 = T. cruzi proliferation inhibition | actives 5.9% (n = 77,000) | inhibition, % at 8.34 µM | AID 624255 | T. cruzi beta-gal in NIH3T3, GalScreen luminescence, 90 h;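 active = mean inhibition above about 93%, with at least 55% of replicates each passing it, limit read from the data, passing the limit was not always enough; inconclusive = only one of those two conditions holds; inactive = neither condition holds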
C diff HTS = inhibitors of Clostridium difficile growth. growth activity, negative = inhibition, % at 16 µg/mL (by protocol). AID 1259249. actives 0.25% (n = 86,000). Clostridium difficile clinical isolate growth, OD600, 24 h; active compounds read low;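 active = mean growth activity at or below -80% and every replicate also at or below -80%; inconclusive = mean at or below -80% but some replicate above -80%; inactive = mean growth activity above -80%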;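 note: 0% = DMSO wells and -100% = levofloxacin 16 µg/mL wells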
Pf Dd2 inh = inhibitors of Plasmodium falciparum Dd2 growth; actives 2.3% (n = 94,000); P. falciparum Dd2 growth, SYBR Green, 72 h; active compounds read low; activity change, % at 10 µM; in the data active = activity change below about -80%; inconclusive = no clear call, values can overlap the other calls
T cruzi growth-2 = blocks T. cruzi growth in NIH3T3 host cells; shares compounds with T cruzi growth-1; T. cruzi beta-gal in NIH3T3, GalScreen luminescence, 90 h; inhibition, % at 8.35 µM; actives 72% (n = 5,600);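 active = mean replicate inhibition above about 95% and at least 55% of replicates individually reaching it, limit read from the data; inconclusive = only one of the two criteria is met; inactive = neither criterion is met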
T cruzi growth-3 = blocks T. cruzi growth in NIH3T3 host cells. shares compounds with T cruzi growth-1. T. cruzi beta-gal in NIH3T3, GalScreen luminescence, 90 h. inhibition, % at 2.09 µM. actives 21% (n = 5,600). AID 651740;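 active = mean inhibition above about 95%, with at least 55% of replicates also reaching it, limit read from the data; inconclusive = meets just one of the two conditions; inactive = meets neither condition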;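 note: plate controls were neutral control median for no effect and positive control median for full effect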
NIH3T3 tox = NIH/3T3 (mouse) viability loss. NIH/3T3 viability, CellTiter-Glo ATP luminescence, 90 h. actives 14% (n = 5,600). shares compounds with T cruzi growth-1. AID 651742. cytotoxicity (signal decrease), % at 8.35 µM;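 active = mean signal decrease across replicates above about 35% based on untreated-well scatter, with enough replicates individually passing, limit read from the data; inconclusive = no rule stated though some were filed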;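 note: 0% = median of neutral control wells and 100% = median of positive control wells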
NIH3T3 tox 2 = NIH/3T3 (mouse) viability loss. shares compounds with T cruzi growth-1. NIH/3T3 viability, CellTiter-Glo ATP luminescence, 90 h. inhibition, % at 24.9 µM. actives 56% (n = 5,600);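 active = mean loss of cell viability signal at or above a set limit, and enough replicates individually reaching it; inconclusive = meets only the mean limit or only the replicate share; inactive = meets neither condition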;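 note: 0% = median of neutral control wells and 100% = median of positive control wells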
The depositor's hits bear a star. Only some compounds are listed: those with a hit (about 6.7% of all), similar ones and a draw of the others.

What do the screens show for `Cn1cnc(S(=O)(=O)N2CCCCN3[C@H](C2)[C@H](c2ccc(-c4ccc(F)cc4)cc2)[C@@H]3CO)c1`?
T cruzi growth-1: 48; C diff HTS: -2; Pf Dd2 inh: 24

Results for COc1ccc(-c2cn(CC[C@H]3CC[C@H](NC(=O)Cc4ccccn4)[C@@H](CO)O3)nn2)cc1 ?
T cruzi growth-1: -53; C diff HTS: 3; Pf Dd2 inh: 7

How did N#C[C@H]1[C@H](c2ccc(C#CC3CCCCC3)cc2)[C@H](CO)N1C(=O)Cc1ccccn1 do in these assays?
T cruzi growth-1: 95; C diff HTS: 10; Pf Dd2 inh: -26

How did CCC(=O)Nc1ccc2c(c1)C(=O)N(C)C[C@H](OC)[C@H](C)CN(C(=O)COC)[C@H](C)CO2 do in these assays?
Pf Dd2 inh: 23

How did CO[C@@H]1CN(C)C(=O)c2ccc(NC(=O)c3cccc(F)c3)cc2OC[C@@H](C)N(C)C[C@@H]1C do in these assays?
T cruzi growth-1: -23; Pf Dd2 inh: -53

How did CN1C[C@@H](O)COC[C@H]2O[C@H](CC(=O)N3CCN(c4ccccc4)CC3)CC[C@@H]21 do in these assays?
T cruzi growth-1: 2; C diff HTS: -6; Pf Dd2 inh: 2

What do the screens show for `COc1ccc(NC(=O)Nc2ccc3c(c2)[C@@H]2C[C@H](CC(=O)NC4CCCCC4)O[C@H](CO)[C@@H]2O3)cc1`?
T cruzi growth-1: -58; C diff HTS: -3; Pf Dd2 inh: -36

Results for Cc1ccccc1-c1ccc2c(c1)O[C@@H](CN(C)Cc1ccncc1)[C@@H](C)CN([C@@H](C)CO)S2(=O)=O ?
T cruzi growth-1: 90; C diff HTS: 2; Pf Dd2 inh: -61

How did O=C(Nc1ccccc1)N1CCCCN2[C@H](CO)[C@@H](c3ccc(-c4ccccc4)cc3)[C@@H]2C1 do in these assays?
T cruzi growth-1: inconclusive; C diff HTS: 21; Pf Dd2 inh: -29; T cruzi growth-2: 109*; T cruzi growth-3: 94; NIH3T3 tox: -8; NIH3T3 tox 2: 104*

What do the screens show for `C[C@H]1CCCCO[C@H](CN(C)C(=O)Nc2ccc(C(F)(F)F)cc2)[C@@H](C)CN([C@@H](C)CO)C(=O)c2cc(NC(=O)Nc3ccc(C(F)(F)F)cc3)ccc2O1`?
T cruzi growth-1: 118*; C diff HTS: 2; Pf Dd2 inh: -78; T cruzi growth-2: 109*; T cruzi growth-3: 107*; NIH3T3 tox: 5; NIH3T3 tox 2: 13

What do the screens show for `Cc1ccc(S(=O)(=O)N(C)C[C@H]2Oc3cc(C4=CCCC4)ccc3S(=O)(=O)N([C@H](C)CO)C[C@@H]2C)cc1`?
C diff HTS: 5; Pf Dd2 inh: -73

How did C[C@@H]1CCCCO[C@@H](CN(C)S(=O)(=O)c2cccs2)[C@@H](C)CN([C@H](C)CO)C(=O)c2cc(NS(=O)(=O)c3ccccc3)ccc2O1 do in these assays?
T cruzi growth-1: -13; C diff HTS: -3; Pf Dd2 inh: -29

How did CNC(=O)C[C@H]1CC[C@H]2[C@@H](COC[C@H](O)CN2C(=O)Nc2cccc(OC)c2)O1 do in these assays?
T cruzi growth-1: -13; Pf Dd2 inh: 10

How did C[C@H]1CN([C@@H](C)CO)C(=O)c2cc(NC(=O)NC3CCCCC3)ccc2O[C@@H]1CN(C)Cc1ccc(Cl)c(Cl)c1 do in these assays?
T cruzi growth-1: 50; C diff HTS: -9; Pf Dd2 inh: 13

How did C[C@@H]1CN([C@H](C)CO)C(=O)Cc2cc(NC(=O)Nc3cccc4ccccc34)ccc2O[C@H]1CN(C)C(=O)NC1CCCCC1 do in these assays?
T cruzi growth-1: 26; C diff HTS: 3; Pf Dd2 inh: -2

Results for C[C@H](CO)N1C[C@H](C)[C@@H](CN(C)C(=O)Nc2cccc3ccccc23)OCCCC[C@H](C)Oc2ccc(NS(=O)(=O)c3cccs3)cc2C1=O ?
T cruzi growth-1: 102*; C diff HTS: 5; Pf Dd2 inh: -68; T cruzi growth-2: 106*; T cruzi growth-3: 56; NIH3T3 tox: -20; NIH3T3 tox 2: -24

Results for CO[C@H]1CN(C)C(=O)c2cc(NS(=O)(=O)c3ccccc3)ccc2OC[C@@H](C)N(Cc2cccnc2)C[C@H]1C ?
T cruzi growth-1: 97*; Pf Dd2 inh: -16; T cruzi growth-2: 101*; T cruzi growth-3: 47; NIH3T3 tox: 5; NIH3T3 tox 2: 35*

Results for O=C(C1CCOCC1)N1CC[C@H]2[C@H](CO)Nc3ccc(-c4ccc(F)cc4)cc3[C@H]21 ?
T cruzi growth-1: 101*; C diff HTS: -9; Pf Dd2 inh: 0; T cruzi growth-2: 104*; T cruzi growth-3: 48; NIH3T3 tox: -12; NIH3T3 tox 2: -9

How did C[C@@H]1CN([C@H](C)CO)S(=O)(=O)c2ccc(C#CCN(C)C)cc2O[C@H]1CN(C)Cc1ccc2c(c1)OCO2 do in these assays?
T cruzi growth-1: 105*; C diff HTS: 1; Pf Dd2 inh: -56; T cruzi growth-2: 100*; T cruzi growth-3: 69; NIH3T3 tox: 59*; NIH3T3 tox 2: 107*

How did CO[C@@H]1CN(C)C(=O)c2ccc(NC(=O)c3ccc(F)cc3)cc2OC[C@@H](C)N(C(C)=O)C[C@@H]1C do in these assays?
T cruzi growth-1: -7; Pf Dd2 inh: -39

What do the screens show for `CCCNC(=O)[C@H]1[C@H](CO)[C@H]2Cn3c(ccc(-c4ccccc4OC)c3=O)[C@@H]1N2C(=O)NCCC`?
T cruzi growth-1: -4; C diff HTS: 0; Pf Dd2 inh: 11

Results for COc1ccc(S(=O)(=O)N(C)C[C@H]2OCCCC[C@H](C)Oc3ccc(NC(=O)Nc4cccc5ccccc45)cc3C(=O)N([C@H](C)CO)C[C@@H]2C)cc1 ?
T cruzi growth-1: 77; C diff HTS: 0; Pf Dd2 inh: -21

How did C[C@@H]1CCCCO[C@@H](CN(C)C(=O)Nc2cccc3ccccc23)[C@H](C)CN([C@@H](C)CO)C(=O)c2cc(NS(=O)(=O)c3cn(C)cn3)ccc2O1 do in these assays?
T cruzi growth-1: 12; C diff HTS: 1; Pf Dd2 inh: 2

Results for O=C(Nc1cc(F)ccc1F)N1CCCCN2[C@H](C1)[C@@H](c1ccc(-c3ccccc3)cc1)[C@@H]2CO ?
T cruzi growth-1: 99*; C diff HTS: 34; Pf Dd2 inh: -21; T cruzi growth-2: 101*; T cruzi growth-3: 102*; NIH3T3 tox: 62*; NIH3T3 tox 2: 106*

Results for C[C@@H]1CCCCO[C@H](CN(C)Cc2ccc(Cl)c(Cl)c2)[C@@H](C)CN([C@H](C)CO)C(=O)c2cc(N(C)C)ccc2O1 ?
T cruzi growth-1: 86; Pf Dd2 inh: -65

Source: PubChem (Broad Institute)
